# In the library only some 3.5% were active in any assay of this set; here they are far more common.
# GPR151 ag = activates the human receptor GPR151 | AID 1508602 | Q8TDV0 | 1% of 650,000 active | PathHunter beta-arrestin GPR151 cells, luminescence | activation, % at 11.2 µM; in the data active means activation above about 4.9%;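 further: 0% = median of compound wells and 100% = cells with positive control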
# FBW7 act = human FBW7 E3 ligase activation, primary screen | 0.13% of 650,000 active | normalized activity (activation), % at 26.1 µM | AID 1259310 | AlphaScreen FBW7–phospho-cyclin E peptide binding, activator screen | Q969H0; in the data active means normalized activity above about 1.9%;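 further: purified mutant Fbw7 with reduced substrate affinity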
# MITF primary = inhibitors of human MITF. O75030. AlphaScreen MITF homodimerization, bead proximity signal. inhibition, % at 2.6 µM. 0.91% of 650,000 active. AID 1259374; in the data active means inhibition above about 50%;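 further: 0% = vehicle wells with protein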
# Target sequence (O75030 whole entry, looked up): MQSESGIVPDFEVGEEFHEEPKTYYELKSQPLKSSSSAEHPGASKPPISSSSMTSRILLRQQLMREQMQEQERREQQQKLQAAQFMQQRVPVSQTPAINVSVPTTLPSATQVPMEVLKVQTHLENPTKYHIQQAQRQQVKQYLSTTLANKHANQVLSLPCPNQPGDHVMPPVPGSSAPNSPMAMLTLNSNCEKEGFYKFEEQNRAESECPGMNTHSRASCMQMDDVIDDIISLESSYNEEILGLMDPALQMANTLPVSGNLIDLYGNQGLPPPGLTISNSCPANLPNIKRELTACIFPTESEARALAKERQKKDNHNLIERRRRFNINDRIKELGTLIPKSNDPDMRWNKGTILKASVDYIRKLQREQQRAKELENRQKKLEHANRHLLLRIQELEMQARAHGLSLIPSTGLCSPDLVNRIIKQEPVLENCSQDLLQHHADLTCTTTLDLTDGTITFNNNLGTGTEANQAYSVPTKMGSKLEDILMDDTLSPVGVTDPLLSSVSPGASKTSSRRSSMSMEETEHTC
# TEAD-YAP block = TEAD-YAP interaction inhibition; HEK-TIYL cells, TEAD-Gal4/YAP UAS-luciferase luminescence; inhibition, % at 9.12 µM; 1.4% of 640,000 active; AID 1259422; in the data active means inhibition above about 32%;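 further: 0% = median of test compound wells and 100% = reference inhibitor wells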
# Starred values were filed as active, the others as inactive.
SMILES,GPR151 ag,FBW7 act,MITF primary,TEAD-YAP block
Cc1cc(C)cc(NS(=O)(=O)c2ccc3c(c2)OCC(=O)N3)c1,1,0,-8,-12
Cc1cccc(OCCCC(=O)Nc2ccc(F)cc2)c1,0,0,6,8
COc1ccccc1Oc1ccc(C(N)=O)cc1[N+](=O)[O-],1,0,-6,-4
CCSC1=NSC2=NC(=O)/C(=C\c3ccc(Br)o3)C(=N)N12,0,0,83*,8
Cc1nc(-c2ccccc2)nc2[nH]c(-c3ccccc3)cc(=O)c12,-1,0,8,12
CC(=O)c1cccc(-c2nc(NCCCN3CCCC3=O)c3ncn(C(C)C)c3n2)c1,-1,0,-4,44*
COC(CNC(=O)C(=O)NCC1OCCN1S(=O)(=O)c1cccs1)OC (stereo not drawn),-2,1,7,-7
O=C(NCc1ccc(Cl)c(Cl)c1)c1cc2ccccc2oc1=O,0,0,11,-8
CN(C)CCN(C)Cc1ccc(O)c([N+](=O)[O-])c1,1,0,8,-17
Oc1ccccc1CNC1CCN(Cc2ccccc2)CC1,2,0,2,18
O=C1/C(=C\c2ccco2)CCC/C1=C\c1ccco1,0,0,83*,0
Cc1cccc(-n2c(C)cc(C(=O)OCc3c(C)noc3C)c2C)c1,-1,0,8,41*
CCOC(=O)c1ccc(N2C(=O)c3ccccc3NC2c2cccc([N+](=O)[O-])c2)cc1 (stereo not drawn),-1,0,3,11
CCc1ccccc1NC(=O)CCC(=O)OCC(=O)c1ccc([N+](=O)[O-])cc1,1,0,23,5
CN(C)c1ccc(C2Nc3ccccc3C(=O)N2NC(=O)c2ccccc2)cc1 (stereo not drawn),0,0,4,-10
COCCn1c(=NC(=O)c2cccc(OC)c2OC)sc2cc(OC)c(OC)cc21,-2,0,-6,-9
O=C(Nc1ccc(CN2CCOCC2)cc1)c1cnn2ccccc12,-4,0,7,91*
COc1cc(-c2cnc3c(NC4CCC(O)CC4)nccn23)cc(OC)c1OC (stereo not drawn),0,0,0,15
COc1ccc(Cl)cc1NC(=O)c1sc2ncn(CC(=O)Nc3ccc(C)c(Cl)c3)c(=O)c2c1C,0,0,-4,2
Cc1c(Cl)cccc1NS(=O)(=O)c1ccc(NC(=O)c2ccco2)cc1,1,0,6,10
CCn1c2ccccc2c2cc(CN3CCN(C(=O)c4cccc(OC)c4OC)CC3)ccc21,1,0,19,-2
CC(C)N(CCNc1nc(-c2ccc(C(=O)NC3CC3)cc2)nc2c1ncn2-c1ccsc1)C(C)C,-1,0,-9,60*
FC(F)(F)c1cccc(-c2cnc3ccc(NCCc4cccnc4)nn23)c1,1,1,21,37*
COc1ccc(C(=O)Nn2c(SCc3cccc(F)c3)nc3ccccc3c2=O)cc1,0,0,-6,77*
CCOc1ccc(N2C(=O)NC(=O)/C(=C\c3ccc(OC)c(OC)c3)C2=O)cc1,-1,0,7,12
SMILES,GPR151 ag,FBW7 act,MITF primary,TEAD-YAP block
O=C(/C=C/c1ccco1)N1CCN(c2ccc(-c3ccccn3)nn2)CC1,-1,-1,49,-5
CC(=O)c1cccc(-c2cccc(C(=O)NCc3ccccc3)n2)c1,1,0,4,9
CC(C)CCn1c(N(C)C)nc2c1c(=O)[nH]c(=O)n2C,-1,0,15,-6
Cc1c(Cl)cccc1S(=O)(=O)N1CCC(n2nnc3ccccc32)CC1,0,0,14,0
CN1CCN(c2cccc(-c3ccnc(Nc4ccc(-n5ccnn5)cc4)n3)c2)CC1,-1,0,9,68*
CCOC(=O)c1[nH]c(C)c(C(=O)N2CCCCCC2)c1C,1,1,20,-8
CN1CCN(c2ncn(-c3ccc(Nc4nccc(-c5cc(C#N)cc(N6CCC(O)CC6)c5)n4)cc3)n2)CC1,-1,0,3,42*
COc1cc(C(=O)N/N=C(\C)c2ccccc2)cc(OC)c1OC,1,0,7,61*
COC(=O)CCCN1C(=O)/C(=C\c2ccc3c(c2)OCO3)SC1=S,-1,0,9,59*
O=C(CSc1nnc(-c2ccco2)c(-c2ccco2)n1)Nc1ccc(C(=O)O)cc1,0,-1,73*,1
Cc1ccnc(NC(=O)c2ccc(N3CCCCS3(=O)=O)cc2)c1,-9,0,1,88*
CN1CCN(c2ncn(-c3ccc(Nc4nccc(-c5cc(F)cc(N6CCC(O)CC6)c5)n4)cc3)n2)CC1,-1,0,2,67*
Cc1cc(C(=O)N/N=C/c2ccc([N+](=O)[O-])o2)n[nH]1,-1,1,23,32*
CC(C)n1cnc2c(NCc3nc4ccccc4[nH]3)nc(Nc3cccc(N(C)C)c3)nc21,2,0,14,43*
CC(C)CN(CCCNC(=O)C1CC(=O)N(C2CCCC2)C1)CC(C)C (stereo not drawn),0,0,10,0
Cc1c2oc3c(C)ccc(C(=O)OC(C)C4NC(=O)C(C(C)C)N(C)C(=O)CN(C)C(=O)C5CCCN5C(=O)C(C(C)C)NC4=O)c3nc-2c(C(=O)OC(C)C2NC(=O)C(C(C)C)N(C)C(=O)CN(C)C(=O)C3CCCN3C(=O)C(C(C)C)NC2=O)c(N)c1=O (stereo not drawn),3,0,-2,96*
COc1cc(C(F)(F)F)c(C(=O)NC2(O)C(=O)c3ccccc3C2=O)cn1,-1,-1,3,2
COc1ccc(Nc2ccc3c(cnn3-c3cccc(C(=O)NCCCN4CCOCC4)c3)c2)cc1,-1,0,14,19
OC[C@@H]1CCCN1c1ccnc2c(-c3cccc(O)c3)cnn12,-1,0,-9,100*
CN1CCN(C(=O)c2ccc(-c3nc(NC4CC4)c4ncn(-c5ccccc5)c4n3)cc2)CC1,2,0,3,41*
O=C(O)c1cccc(Oc2ccc(Oc3ccc4c(c3)C(=O)N(c3ccccn3)C4=O)cc2)c1,0,0,-1,-8
Cc1cccc(C2CC(=O)Nc3cc4c(cc32)OCO4)c1 (stereo not drawn),-1,0,8,18
Cc1ccc(C(=O)Nc2cccc(OC(=O)c3cccc(S(=O)(=O)N4CCC(C)CC4)c3)c2)cc1,-3,1,11,68*
Oc1ccc(CCNc2nc(NCCN3CCOCC3)nc3c2ncn3-c2ccccc2)cc1,-2,0,7,37*
Cc1ccnc(NC(=O)CSc2nnc3c4ccccc4n(CCc4ccccc4)c3n2)c1,-1,0,3,35*
COc1ccc(/C=C2/C(=O)NC(=O)N(Cc3ccco3)C2=O)cc1C,1,1,59*,5
CCc1c(C#N)c(N)nc(SCC#N)c1C#N,0,2.3*,-6,-37
C#CCN1C(=O)C(=O)c2cc(Br)ccc21,1,1,14,53*
O=[N+]([O-])c1cccc(N/N=C/c2ccc([N+](=O)[O-])s2)c1,-1,0,0,39*
O=C(c1ccc2c(c1)C(=O)N(c1ccccn1)C2=O)N1CCN(c2ccccc2Cl)CC1,-1,1,15,-7
